Results filed as inconclusive are left out. The source made the active and inactive calls. Unless noted, calls come from the whole dose curve; as a rule, active = well fitted curve in either direction with a large enough effect (not every such curve was filed as active); inconclusive = small, poorly fitted or top-dose-only effect, or another doubt; inactive = flat fitted curve, though single readings scatter.
Experiments:
[1] = target: Lysosomal acid glucosylceramidase (Homo sapiens) (UniProt P04062); test: Glucocerebrosidase-p2 (AID 348; in the data active = potency below about 10 µM; note: potency is the fitted concentration of half-maximal effect); conditions: purified GBA, blue fluorogenic substrate, 40 min
Summary of the method: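 Normal human glucocerebrosidase (0.2 nM) with blue fluorogenic substrate (80 uM final) in citrate/phosphate pH 5.9 with 10mM sodium taurocholate, 0.01% tween-20; 40 min RT, NaOH/glycine stop; fluorescence Ex 365/Em 440; AC50 from a titration from 0.6 nM upwards.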

[2] = AP1 Signaling Pathway (AID 357); conditions: ME-180 AP-1-bla reporter, EGF-induced, beta-lactamase ratio, 5 h; at 7.69 µM (top of the series) unless noted;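 note: ME-180 reporter cells stimulated with EGF at its EC50 level; % is set by controls: 0 for no effect and ±100 for the full control effect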
Summary of the method: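 Titration-series screen for positive or negative modulators of EC50 EGF-induced signaling in ME-180 cells carrying an AP-1-driven beta-lactamase reporter. After 5 hours at 37 degrees Celsius, CCF4 460nm/530nm emission ratio gave %Activity; AC50 values derived.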

[3] = NFAT Signaling Pathway (AID 444); conditions: Jurkat NFAT-bla M1, carbachol, beta-lactamase ratio, 5 h; at 7.69 µM (top of the series) unless noted;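 note: carbachol stimulus at about its EC50 of 1 µM final; % is set by controls: 0 for no effect and ±100 for the full control effect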
Summary of the method: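 Read-out: CCF4 FRET ratio (460 nm/530 nm) after 1 h RT dye loading, used for %activity and AC50 from titration series. Cells: Jurkat NFAT-β-lactamase/M1 line, treated with compound plus 1 uM carbachol for 5 h, 37 °C.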

[4] = Stat Signaling Pathway (AID 446); conditions: ME-180 (cervical carcinoma) SIE beta-lactamase reporter, IL-6 stimulated, 5 h; at 7.69 µM (top of the series) unless noted;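 note: ME-180 cervical cancer cells given 40 pM IL-6 alongside compound; SIE-controlled beta-lactamase reporter measured as 460/530 nm FRET emission ratio; % is set by controls: 0 for no effect and ±100 for the full control effect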
Summary of the method: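 Compound effects on IL-6-induced STAT reporter activity were measured in ME-180 cells. After overnight culture, cells were co-treated with 40 pM IL-6 for 5 hrs before beta-lactamase substrate loading at room temperature.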

[5] = target: Glucocorticoid receptor (Homo sapiens) (UniProt P04150); test: GR-GFP Redistribution (AID 450;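 active = compounds whose dose series gives a full or clear partial fitted curve of increased nuclear translocation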; note: potency is the fitted concentration of half-maximal effect); conditions: U2OS GR-GFP nuclear translocation, laser cytometry, 2 h
[6] = target: Glucocorticoid receptor (Homo sapiens) (UniProt P04150); test: GR-EFC Redistribution (AID 451; calls by dose curve; note: potency is the fitted concentration of half-maximal effect); conditions: CHO-K1 GR-EFC translocation, beta-gal luminescence, 2 h
Summary of the method: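 Translocation of GR-ED fusion to nuclear EA restores b-gal, read by luminescence after 1 h room-temperature detection. Engineered CHO-K1 biosensor cells, 1,000/well, exposed 2 h at 37 C to titrations up to 46 uM final.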

[7] = target: Mitogen-activated protein kinase 10 (Mus musculus) (UniProt Q61831); test: JNK3 AlphaScreen Assay (AID 530); conditions: JNK3 lysate, c-Jun phosphorylation; series mostly up to 11.4 µM;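 note: kinase came from lysate of stimulated human HepG2 cells; signal reports phosphorylation of biotinylated GST-cJun 1-79 at Ser73 with 10 µM ATP; % is set by controls: 0 for no effect and ±100 for the full control effect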
Summary of the method: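 Kinase buffer: 20 mM Tris-HCl pH 7.6, 10 mM MgCl2, 1 mM DTT, 0.1 mM Na3VO4, 0.01% Tween-20; ATP 10 uM. Substrate biotin-GST-cJun(1-79), enzyme from activated HepG2 lysates. Detection by Ser73 phospho-antibody AlphaScreen.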

[8] = target: 3',5'-cyclic-AMP phosphodiesterase 4B (Homo sapiens) (UniProt Q07343); test: qHTS Assay for Inhibitors of PDE-IV (AID 607; active = well fitted activation curve with a large enough effect in the main read-out, with a control signal flat, not every such curve was filed as active; note: % of control where 0% means no effect); conditions: HEK293 ACTOne CNG channel cells, membrane potential fluorescence; series mostly up to 22.9 µM
Summary of the method: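 ACTOne HEK293 cells carry a modified cAMP-gated CNG channel and express endogenous PDE4; plated 1000 cells/well, compounds up to 22.9 uM final. Membrane-potential dye fluorescence (ex 535/em 590) was read; parental cells received 10 uM forskolin + 100 uM RO 20-1724.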

Sequence of Glucocorticoid receptor (Homo sapiens) (P04150 whole entry, looked up, the tested form may be a part): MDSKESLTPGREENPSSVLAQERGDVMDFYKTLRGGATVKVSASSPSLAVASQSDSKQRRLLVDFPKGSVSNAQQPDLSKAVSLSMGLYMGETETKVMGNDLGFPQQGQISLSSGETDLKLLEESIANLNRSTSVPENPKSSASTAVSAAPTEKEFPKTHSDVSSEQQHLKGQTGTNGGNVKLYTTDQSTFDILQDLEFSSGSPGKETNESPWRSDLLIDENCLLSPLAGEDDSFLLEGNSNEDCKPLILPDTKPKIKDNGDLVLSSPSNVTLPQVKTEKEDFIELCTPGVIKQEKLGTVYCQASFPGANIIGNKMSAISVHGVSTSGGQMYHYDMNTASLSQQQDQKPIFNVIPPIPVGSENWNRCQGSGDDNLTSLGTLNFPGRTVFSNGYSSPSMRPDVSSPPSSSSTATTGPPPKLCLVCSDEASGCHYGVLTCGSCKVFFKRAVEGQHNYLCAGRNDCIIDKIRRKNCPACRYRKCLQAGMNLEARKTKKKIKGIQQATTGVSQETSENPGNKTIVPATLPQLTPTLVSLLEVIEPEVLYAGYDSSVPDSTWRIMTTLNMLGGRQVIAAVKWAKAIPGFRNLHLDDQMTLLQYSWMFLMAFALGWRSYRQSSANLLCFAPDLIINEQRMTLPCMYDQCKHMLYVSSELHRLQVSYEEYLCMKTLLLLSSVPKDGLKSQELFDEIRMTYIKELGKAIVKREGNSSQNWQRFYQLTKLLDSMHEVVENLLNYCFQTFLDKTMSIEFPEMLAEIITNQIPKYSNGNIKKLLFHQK
Sequence of 3',5'-cyclic-AMP phosphodiesterase 4B (Homo sapiens) (Q07343 whole entry, looked up): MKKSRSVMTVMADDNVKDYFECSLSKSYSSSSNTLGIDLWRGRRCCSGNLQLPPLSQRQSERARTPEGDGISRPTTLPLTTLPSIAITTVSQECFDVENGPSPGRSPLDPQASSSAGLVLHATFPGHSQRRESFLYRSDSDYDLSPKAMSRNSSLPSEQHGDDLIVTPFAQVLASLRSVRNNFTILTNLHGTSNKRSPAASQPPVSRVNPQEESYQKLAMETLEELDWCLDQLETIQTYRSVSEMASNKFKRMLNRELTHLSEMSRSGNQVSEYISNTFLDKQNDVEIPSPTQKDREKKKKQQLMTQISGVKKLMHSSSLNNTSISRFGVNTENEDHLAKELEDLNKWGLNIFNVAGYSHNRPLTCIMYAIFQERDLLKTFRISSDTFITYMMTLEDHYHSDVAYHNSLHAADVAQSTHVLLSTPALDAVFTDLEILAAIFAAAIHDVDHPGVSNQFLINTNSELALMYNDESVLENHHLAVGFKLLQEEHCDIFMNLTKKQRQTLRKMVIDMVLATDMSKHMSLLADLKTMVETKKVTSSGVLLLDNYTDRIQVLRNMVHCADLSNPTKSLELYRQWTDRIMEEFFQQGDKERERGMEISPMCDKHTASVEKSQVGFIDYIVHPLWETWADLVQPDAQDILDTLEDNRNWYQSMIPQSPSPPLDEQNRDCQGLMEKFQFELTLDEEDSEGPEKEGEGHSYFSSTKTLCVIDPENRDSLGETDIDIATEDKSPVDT
Sequence of Lysosomal acid glucosylceramidase (Homo sapiens) (P04062 whole entry, looked up): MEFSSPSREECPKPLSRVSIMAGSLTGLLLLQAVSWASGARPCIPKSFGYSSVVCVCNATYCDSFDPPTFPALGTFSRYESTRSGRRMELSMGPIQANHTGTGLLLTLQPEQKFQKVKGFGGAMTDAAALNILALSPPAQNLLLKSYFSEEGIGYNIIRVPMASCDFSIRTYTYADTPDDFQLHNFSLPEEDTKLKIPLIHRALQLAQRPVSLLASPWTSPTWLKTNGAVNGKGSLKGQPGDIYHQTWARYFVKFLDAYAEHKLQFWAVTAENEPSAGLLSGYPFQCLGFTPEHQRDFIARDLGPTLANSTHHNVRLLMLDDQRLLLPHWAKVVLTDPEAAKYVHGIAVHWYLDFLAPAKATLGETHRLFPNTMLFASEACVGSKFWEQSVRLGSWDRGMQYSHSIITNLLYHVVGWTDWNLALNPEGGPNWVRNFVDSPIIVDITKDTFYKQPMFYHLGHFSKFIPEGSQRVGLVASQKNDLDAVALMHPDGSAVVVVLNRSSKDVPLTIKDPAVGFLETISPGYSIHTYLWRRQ

O=C(O)c1ccncc1.O=C(O)c1ccncc1.[NH2-].[NH2-].[Pt]
inactive: Potency [1] > 11.4 µM | activity change, negative = inhibition [2] -4.3% | activity change, negative = inhibition [3] 8.19% | activity, negative = inhibition [4] 2.8% | Potency [5] > 46 µM | Potency [6] > 9.22 µM | Potency [7] | Potency [8]

Cc1nc(-c2ccccc2)c(Cc2ccccc2O)c(=O)[nH]1
inactive: Potency [1] > 11.4 µM | activity change, negative = inhibition [2] -9.11% | activity change, negative = inhibition [3] 4.59% | activity, negative = inhibition [4] 0.211% | Potency [5] > 46 µM | Potency [6] > 9.22 µM | Potency [7] | Potency [8]

Cc1cccc2cc3ccc4ccccc4c3cc12
inactive: Potency [1] > 11.4 µM | activity change, negative = inhibition [2] -0.591% | activity change, negative = inhibition [3] -3.47% | activity, negative = inhibition [4] 19.6% | Potency [5] > 46 µM | Potency [6] > 9.22 µM | Potency [7] | Potency [8]

O=C(O)/C(Cc1ccnc2ccccc12)=N\O
inactive: Potency [1] > 11.4 µM | activity change, negative = inhibition [2] -9.39% | activity change, negative = inhibition [3] 0.364% | activity, negative = inhibition [4] 4.23% | Potency [5] > 46 µM | Potency [6] > 9.22 µM | Potency [7] | Potency [8]

OC(Cc1ccccc1)(Cc1ccccc1)c1ccccc1
inactive: Potency [1] > 11.4 µM | activity change, negative = inhibition [2] -8.82% | activity change, negative = inhibition [3] -15.2% | activity, negative = inhibition [4] 11% | Potency [5] > 46 µM | Potency [6] > 9.22 µM | Potency [7] | Potency [8]

CC(C)C[C@H](N)C(=O)O
inactive: Potency [1] > 11.4 µM | activity change, negative = inhibition [2] 10.7% | activity change, negative = inhibition [3] 1.77% | activity, negative = inhibition [4] 5.12% | Potency [5] > 46 µM | Potency [6] > 9.22 µM | Potency [7] | Potency [8]

O=C(NCc1cccs1)O[C@H]1C[C@H]2CC[C@@H]1C2
inactive: Potency [1] > 11.4 µM | activity change, negative = inhibition [2] 19.6% | activity change, negative = inhibition [3] 16.7% | activity, negative = inhibition [4] 8.46% | Potency [5] > 46 µM | Potency [6] > 9.22 µM | Potency [7] | Potency [8]

O=C(O)c1ccc(C(=O)O)c(C(=O)Nc2ccc3c(c2)Cc2ccccc2-3)c1
inactive: Potency [1] > 11.4 µM | activity change, negative = inhibition [2] 5.18% | activity change, negative = inhibition [3] 4.14% | activity, negative = inhibition [4] -0.756% | Potency [5] > 46 µM | Potency [6] > 9.22 µM | Potency [7] | Potency [8]

CC(=O)O[C@H]1CC[C@]2(C)C(=CC[C@H]3[C@H]4C[C@H]5O[C@]6(CC[C@H](C)CN6)[C@H](C)[C@@H]5[C@]4(C)CC[C@@H]32)C1
inactive: Potency [1] > 11.4 µM | activity change, negative = inhibition [2] 13.4% | activity change, negative = inhibition [3] 0.916% | activity, negative = inhibition [4] 3.85% | Potency [5] > 46 µM | Potency [6] > 9.22 µM | Potency [7] | Potency [8]

CC(C)CN(CC#N)CC(C)C
inactive: Potency [1] > 11.4 µM | activity change, negative = inhibition [2] 6.22% | activity change, negative = inhibition [3] 12.7% | activity, negative = inhibition [4] 5.79% | Potency [5] > 46 µM | Potency [6] > 9.22 µM | Potency [7] | Potency [8]

NC(=O)/N=C(\N)NC(=O)c1ccccc1
inactive: Potency [1] > 11.4 µM | activity change, negative = inhibition [2] -2.56% | activity change, negative = inhibition [3] 8.99% | activity, negative = inhibition [4] 2.37% | Potency [5] > 46 µM | Potency [6] > 9.22 µM | Potency [7] | Potency [8]

O=C(O)c1nnsc1-c1ccc(-c2snnc2C(=O)O)cc1
inactive: Potency [1] > 11.4 µM | activity change, negative = inhibition [2] -0.0507% | activity change, negative = inhibition [3] 18.7% | activity, negative = inhibition [4] -0.666% | Potency [5] > 46 µM | Potency [6] > 9.22 µM | Potency [7] | Potency [8]

C[n+]1cccc(/C=C\c2ccc3cccc(O)c3n2)c1
inactive: Potency [1] > 11.4 µM | activity change, negative = inhibition [2] -0.115% | activity change, negative = inhibition [3] 10.1% | activity, negative = inhibition [4] 3.53% | Potency [5] > 46 µM | Potency [6] > 9.22 µM | Potency [7] | Potency [8]

O=C(O)CCSCc1ccc(I)cc1
inactive: Potency [1] > 11.4 µM | activity change, negative = inhibition [2] 2.76% | activity change, negative = inhibition [3] 1.51% | activity, negative = inhibition [4] 4.16% | Potency [5] > 46 µM | Potency [6] > 9.22 µM | Potency [7] | Potency [8]

N[C@@H](CNO)C(=O)O
inactive: Potency [1] > 11.4 µM | activity change, negative = inhibition [2] 7.51% | activity change, negative = inhibition [3] 0.975% | activity, negative = inhibition [4] -9.2% | Potency [5] > 46 µM | Potency [6] > 9.22 µM | Potency [7] | Potency [8]

O=[N+]([O-])c1ccc2c(c1)c(S(=O)(=O)O)cc1nonc12
inactive: Potency [1] > 11.4 µM | activity change, negative = inhibition [2] -3.17% | activity change, negative = inhibition [3] 6.23% | activity, negative = inhibition [4] 19.1% | Potency [5] > 46 µM | Potency [6] > 9.22 µM | Potency [7] | Potency [8]

N#CC(CC(=O)O)=C(c1ccccc1)c1ccccc1
inactive: Potency [1] > 11.4 µM | activity change, negative = inhibition [2] 6.62% | activity change, negative = inhibition [3] -1.1% | activity, negative = inhibition [4] 1.35% | Potency [5] > 46 µM | Potency [6] > 9.22 µM | Potency [7] | Potency [8]

Source: PubChem BioAssay (NCATS)
